Data taken from PubChem BioAssay (NCI).
The panel holds about 83,000 compounds, 20% with a hit somewhere; the sample as a whole holds those more often.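 Testing used 96-well plates and a 48-hour single-concentration exposure. Example: -40 means 40% of the starting cells died.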 Unmarked numbers belong to inactive results. Active and inactive are the calls of the source. How the source made its calls: active means growth percent below 10; inactive means the rest.

How the values were obtained:
Experiment in all cases: NCI-60 one-dose screen, 48 h (100 = growth as untreated, 0 = no growth, -100 = all killed)
Conditions in all cases: 10 µM unless noted
SK-MEL-2 melanoma = system: SK-MEL-2 melanoma
EKVX NSCLC = system: EKVX NSCLC
SN12C renal = system: SN12C renal
UO-31 renal = system: UO-31 renal
TK-10 renal = system: TK-10 renal
ACHN renal = system: ACHN renal
CAKI-1 renal = system: CAKI-1 renal
A498 renal = system: A498 renal
CCRF-CEM leukemia = system: CCRF-CEM leukemia
MOLT-4 leukemia = system: MOLT-4 leukemia

| SMILES | growth (SK-MEL-2 melanoma) | growth (EKVX NSCLC) | growth (SN12C renal) | growth (UO-31 renal) | growth (TK-10 renal) | growth (ACHN renal) | growth (CAKI-1 renal) | growth (A498 renal) | growth (CCRF-CEM leukemia) | growth (MOLT-4 leukemia) |
| --- | --- | --- | --- | --- | --- | --- | --- | --- | --- | --- |
| CNc1nc(C)c(-c2nc(Nc3cccc(S(N)(=O)=O)c3)ncc2F)s1 | -50.9% (active) | 4.38% (active) | -17.2% (active) | 1.38% (active) | -2.07% (active) | 2.7% (active) | 14.8% | -38.8% (active) | -2.73% (active) | -26.9% (active) |
| NC1=CC(=O)C(=O)c2ccccc21 | 75.1% | 76.2% | 84.2% | 71.3% | 114% | 85.2% | 91.3% | 101% | 93% | 74.1% |
| Oc1cccc(Nc2nccc(-c3ccc4ccccc4c3)n2)c1 | 14.5% | 50.5% | 33.8% | 34% | 62% | 37.6% | 24% | 71.2% | 6.6% (active) | 23.5% |
| CCN(CC)CC(O)c1cc(-c2ccc(Cl)cc2)nc2c(C)c(Cl)ccc12 (stereo not given) | -68.8% (active) | -63.1% (active) | -86.4% (active) | -78.8% (active) | -92.5% (active) | -93.2% (active) | -100% (active) | -36.4% (active) | -37.4% (active) | -72.4% (active) |
| Nc1cc(-c2nc3sccn3c2-c2ccnc(NCCCNS(=O)(=O)c3ccc(F)cc3)n2)ccc1F | 60.4% | 58.3% | 48.9% | 30.7% | 98.3% | 32.5% | 29.7% | 54.3% | 21.2% | 34% |
| O=C(NCc1cccc(C(F)(F)F)c1)[C@H](CCC(=O)N1CCN(C2CCCCC2)CC1)N1C(=O)[C@@H](N2C(=O)OC[C@@H]2c2ccccc2)[C@H]1/C(Cl)=C/c1ccccc1 | 34.8% | 53.8% | 37.1% | 27.5% | 40.8% | 58.4% | 62.4% | 46.9% | 33.9% | 21.4% |
| CCCCCCCCCCNC(=O)CCl | 85.7% | 95.9% | 63.8% | 58.1% | 83.8% | 78% | -59.4% (active) | 85.9% | 57.8% | 54.8% |
| C/C(=C(/c1ccc(O)cc1)c1ccc(Cl)cc1)c1ccccc1 | -85.1% (active) | -81% (active) | -90.5% (active) | -100% (active) | -63.7% (active) | -92.3% (active) | -54.2% (active) | -55.1% (active) | -61.2% (active) | -29.5% (active) |
| Nc1ccc(Nc2nccc(-c3ccc4ccccc4c3)n2)cc1 | 5.47% (active) | 61% | 46.8% | 45.7% | 58.7% | 45.6% | 32% | 16.6% | 27.3% | 20.2% |
| COc1cc(NCCCCCN=C(N)NC(N)=NC(C)C)c2ncccc2c1 | 20.1% | 42.2% | 25.9% | 76.7% | 66.7% | 105% | 100% | 110% | 25.3% | 27.9% |
| Cc1ccc2cnc(N)c(C#Cc3cncc(C(=O)Nc4ccc(CN5CCN(C)CC5)c(C(F)(F)F)c4)c3)c2c1 | -62.1% (active) | -93.9% (active) | -97.5% (active) | -93.3% (active) | -94.4% (active) | -99.6% (active) | -95.1% (active) | -94.2% (active) | -45% (active) | -54.8% (active) |
| CS(=O)(=O)c1c(Nc2ccccc2)n[nH]c1N | 113% | 116% | 95% | 96.4% | 90.2% | 102% | 105% | 115% | 91.1% | 98.6% |
| CCNS(=O)(=O)c1ncnc2nc[nH]c12 | 109% | 104% | 112% | 85.8% | 122% | 119% | 94.9% | 110% | 91.1% | 122% |
| O=C(O)c1cccc2c1-c1ccccc1C2=O | 98.4% | 90.3% | 84.2% | 94.3% | 91.1% | 94.4% | 65.1% | 96.1% | 84.2% | 99.4% |
| O=C(C[C@@H](C(=O)NCc1cccc(C(F)(F)F)c1)N1C(=O)[C@@H](N2C(=O)OC[C@@H]2c2ccccc2)[C@H]1/C=C/c1ccccc1)NC1CCN(Cc2ccccc2)CC1 | 49.6% | 82.3% | 82.2% | 64.3% | 61% | 96.2% | 85.2% | 49.8% | 21% | -5.43% (active) |
| Oc1ccc2c(=S)cc(-c3ccc(Br)cc3)oc2c1O | 63.8% | 87.9% | -4.08% (active) | 17.4% | 103% | 13.9% | 65.8% | 53.9% | 5.37% (active) | 7.88% (active) |
| C=C(C[n+]1ccccc1)[C@@H]1CC[C@]2(C(=O)OC)CC[C@]3(C)[C@H](CC[C@@H]4[C@@]5(C)CC[C@H](O)C(C)(C)[C@@H]5CC[C@]43C)[C@@H]12 | 100% | 104% | 95.4% | 74% | 113% | 96.5% | 90.6% | 123% | 99% | 101% |
| O=C(CN1CCN(c2cc3c(cc2F)c(=O)c(C(=O)N/N=C/c2ccccc2)cn3C2CC2)CC1)N/N=C\c1ccccc1 | 86.1% | 66.6% | 65.7% | 53.3% | 89.1% | 72% | 78.1% | 78.7% | 60.9% | 42.7% |
| Cc1ccc(N)cc1F | 97.1% | 98% | 96% | 92.6% | 123% | 99.8% | 74.5% | 98.2% | 102% | 92.3% |
| COc1ccc(S(=O)(=O)NCCCNc2nccc(-c3c(-c4cccc(N)c4)nc4sccn34)n2)cc1 | 113% | 96.3% | 76.7% | 76.4% | 134% | 78.8% | 77.5% | 91.2% | 78.4% | 75.5% |
| COc1ccc(-c2cc(=O)[nH]c3c(OC)c4ccccc4c(OC)c23)cc1 | 27.6% | 26.4% | 43.2% | 31.3% | 47.8% | 50.5% | 38.7% | -4.12% (active) | 10.8% | 6.7% (active) |
| CCOC(=O)C12CCCC1=CC(=O)CC2 (stereo not given) | 89.9% | 111% | 110% | 85.3% | 128% | 106% | 103% | 110% | 95.7% | 94.6% |
| CS(=O)(CCCCN=C=S)=NC(=O)c1c(F)c(F)c(F)c(F)c1F (stereo not given) | 88.3% | 99% | 90.9% | 90% | 76.9% | 49.6% | 96.3% | 88.8% | 73.5% | 82.5% |
| Oc1c(Cl)cc(Cl)cc1CNc1nccnn1 | 115% | 94.4% | 90.4% | 93.5% | 113% | 99.8% | 89.6% | 88.7% | 111% | 101% |
| Cn1c(=O)c2c(ncn2CC[N+](C)(C)C)n(C)c1=O | 99.7% | 94.6% | 103% | 91.7% | 91.8% | 110% | 102% | 115% | 109% | 104% |
| CCN(CC)CC(O)CNc1c2ccc([N+](=O)[O-])cc2nc2cc(OC)c(OC)cc12 (stereo not given) | -48.7% (active) | -27.4% (active) | -34.1% (active) | 4.89% (active) | 2.27% (active) | 11.1% | 16.3% | -52.9% (active) | 9.53% (active) | -9.91% (active) |
| O=C(/C=C/c1ccc(Cl)cc1)c1ccc(O)c(CN2CCN(c3cc4c(cc3F)c(=O)c(C(=O)O)cn4C3CC3)CC2)c1 | 68.6% | 62.4% | 26.8% | 33.4% | 73.8% | 32.5% | 45.5% | 39.9% | 43.9% | 66% |
